M1 ag: human M1 muscarinic receptor agonists, primary screen, Fluo-8 calcium fluorescence, CHO-K1 cells, HTS; Muscarinic acetylcholine receptor M1 (Homo sapiens), P11229; activation, % at 3 µM; CHO-K1 hM1, agonist mode; 0% DMSO, 100% acetylcholine EC100; actives 0.33% (n = 360,000); AID 588814, 2011;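 active means activation above the run's mean compound activation plus 3 SD, cut at about 16% in these data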;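 further: peak over basal fluorescence ratio within a 140 s kinetic read after compound addition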
Target sequence (P11229 whole entry, looked up): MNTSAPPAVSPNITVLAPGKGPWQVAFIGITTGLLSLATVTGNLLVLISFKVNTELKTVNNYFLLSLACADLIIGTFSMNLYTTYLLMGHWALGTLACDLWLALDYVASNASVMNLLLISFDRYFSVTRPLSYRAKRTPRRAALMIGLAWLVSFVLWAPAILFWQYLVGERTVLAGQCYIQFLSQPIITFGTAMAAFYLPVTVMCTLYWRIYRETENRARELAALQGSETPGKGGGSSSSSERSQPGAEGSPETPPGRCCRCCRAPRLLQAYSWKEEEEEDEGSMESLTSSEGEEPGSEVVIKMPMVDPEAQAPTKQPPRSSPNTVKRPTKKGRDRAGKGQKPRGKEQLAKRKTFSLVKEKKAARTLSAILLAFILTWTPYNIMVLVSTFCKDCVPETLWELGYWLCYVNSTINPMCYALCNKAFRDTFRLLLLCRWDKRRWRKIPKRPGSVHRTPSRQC
M1 antag: human M1 muscarinic receptor antagonists, primary screen, CHO-K1 cells, Fluo-8 calcium fluorescence, 1536-well; CHO-K1 hM1, ACh EC80 antagonist; Muscarinic acetylcholine receptor M1 (Homo sapiens), P11229; actives 1.3% (n = 360,000); inhibition, % at 3 µM;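 active means percent inhibition above its own plate's cutoff, namely the mean of that plate's compound wells plus 3 SD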;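 further: peak over basal fluorescence ratio during 140 s after agonist addition; 0% = ACh EC80 plus DMSO and 100% = DMSO alone without agonist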
M1 PAM parental: nonselective calcium activators in parental CHO-K1 cells, primary screen, counter-screen for M1 PAM project, cell-based, Fluo-8 calcium fluorescence, full deck, 1536-well; ATP EC20; 0% at ATP EC20, 100% at ATP max; activation, % at 3 µM; actives 0.02% (n = 360,000); AID 602247, 2012;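 active means activation above the run cutoff, the mean activation of all test compounds plus 3 SD, cut at about 40% in these data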;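 further: peak over basal fluorescence ratio in a 140 s read after ATP addition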
M1 ag parental: counter-screen for M1 agonists: effect in parental CHO-K1 cells | activation, % at 3 µM | Fluo-8 calcium fluorescence; scaled to maximal ATP response, vehicle zero | actives 0.48% (n = 360,000) | AID 602248, 2012; in the data active means activation above about 15%;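 further: untransfected CHO-K1 host cells lacking M1 receptor as counterscreen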
CHO-K1 Ca antag: M1 antagonist counterscreen hit in parental CHO-K1 cells. ATP-induced calcium, Fluo-8 fluorescence. inhibition, % at 3 µM. actives 0.6% (n = 360,000);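 active means inhibition above a per-plate cutoff, the plate's mean sample inhibition plus 3 SD, cut at about 24% in these data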;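 further: 0% = DMSO plus EC80 ATP and 100% = DMSO alone without ATP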
CHRM1 PAM: human M1 muscarinic receptor positive allosteric modulators, primary screen, CHO-K1 cells, Fluo-8 calcium fluorescence, 1536-well | Muscarinic acetylcholine receptor M1 (Homo sapiens), P11229 | CHO-K1 hM1, ACh EC20; 0% = ACh EC20, 100% = maximal ACh | activation, % at 3 µM | actives 0.088% (n = 360,000) | AID 588819, 2011; in the data active means activation above about 19%, passing the limit was not always enough
The depositor's hits bear a star. The list is not random: actives were taken first. Their share in the collection is about 2.3%.

How did CCOC(=O)c1nc(C)sc1-c1ccnn1S(=O)(=O)c1cccc(Cl)c1 do in these assays?
M1 ag: -4.5; M1 antag: -5.1; M1 PAM parental: -18.6; M1 ag parental: 0.8; CHO-K1 Ca antag: 5.5; CHRM1 PAM: -0.5

Results for CCCn1c(SCC(=O)N2N=C3/C(=C/c4ccc(OC)cc4)CCCC3C2c2ccc(OC)cc2)n[nH]c1=O (stereo not drawn) ?
M1 ag: 8.9; M1 antag: 21.4; M1 PAM parental: 15.9; M1 ag parental: 24.5*; CHO-K1 Ca antag: 10.3; CHRM1 PAM: -0.5

How did CC(C)Cn1c(N)c(C(=O)COC(=O)/C=C/c2ccccc2)c(=O)n(C)c1=O do in these assays?
M1 ag: 1.3; M1 antag: 29.9*; M1 PAM parental: -0.9; M1 ag parental: 13.6; CHO-K1 Ca antag: 28.5*; CHRM1 PAM: -11.1

How did Cc1cccc(Nc2ncnc3c2cnn3C)c1 do in these assays?
M1 ag: 2.0; M1 antag: 4.8; M1 PAM parental: -9.8; M1 ag parental: 0.3; CHO-K1 Ca antag: 29.5*; CHRM1 PAM: 6.1

How did CCCC[n+]1ccn(C2=C([O-])c3ccccc3C(=O)/C2=N\S(=O)(=O)c2ccccc2)c1 do in these assays?
M1 ag: -2.2; M1 antag: -3.8; M1 PAM parental: 14.0; M1 ag parental: 0.2; CHO-K1 Ca antag: -4.2; CHRM1 PAM: -1.4

How did O=C1CCC(=O)N1c1nc2n(n1)C(c1ccccc1)C=C(c1ccc(Br)cc1)N2 (stereo not drawn) do in these assays?
M1 ag: -2.1; M1 antag: 0.6; M1 PAM parental: 5.9; M1 ag parental: 0.9; CHO-K1 Ca antag: 2.5; CHRM1 PAM: 3.8

Results for CCC1Oc2ccccc2N(CC(=O)NCc2cccs2)C1=O (stereo not drawn) ?
M1 ag: -9.0; M1 antag: -6.0; M1 PAM parental: 12.1; M1 ag parental: 0.4; CHO-K1 Ca antag: -9.0; CHRM1 PAM: 5.1

What do the screens show for `CC(=O)Nc1ccc2c(c1)CN(c1cc(C)ccc1C)CO2`?
M1 ag: 1.8; M1 antag: 2.4; M1 PAM parental: -13.9; M1 ag parental: 8.3; CHO-K1 Ca antag: 24.8*; CHRM1 PAM: -4.1

What do the screens show for `COc1ccc(CN(C)C(=O)C2CCN(S(=O)(=O)c3cccs3)CC2)cc1F`?
M1 ag: -3.1; M1 antag: 7.0; M1 PAM parental: 9.3; M1 ag parental: 3.9; CHO-K1 Ca antag: -13.3; CHRM1 PAM: -0.5

Results for COC(C[C@H]1O[C@@H]1[C@H](O)COCc1ccccc1)OC ?
M1 ag: -1.7; M1 antag: -0.1; M1 PAM parental: 4.2; M1 ag parental: -0.3; CHO-K1 Ca antag: 5.3; CHRM1 PAM: 1.2

Results for O=C(NCc1ccccc1)/C(=C\c1ccc([N+](=O)[O-])cc1)NC(=O)c1ccco1 ?
M1 ag: 17.0*; M1 antag: -11.2; M1 PAM parental: -2.0; M1 ag parental: 1.3; CHO-K1 Ca antag: -0.9; CHRM1 PAM: 15.1

Results for CCCN1CCN(C(=O)C2CCN(S(=O)(=O)c3c(C)noc3/C=C/c3ccc(C)cc3)CC2)CC1 ?
M1 ag: -4.8; M1 antag: 33.9*; M1 PAM parental: 11.1; M1 ag parental: 1.6; CHO-K1 Ca antag: -9.1; CHRM1 PAM: -22.0

Results for CCOC(=O)C1CCN(C(=O)COC(=O)/C=C/c2cccc(OC)c2OC)CC1 ?
M1 ag: 19.4*; M1 antag: -8.8; M1 PAM parental: 23.9; M1 ag parental: 1.0; CHO-K1 Ca antag: -22.4; CHRM1 PAM: 14.1

How did COc1ccc(C)cc1NC(=O)CSc1nnc2ccc(-c3ccncc3)nn12 do in these assays?
M1 ag: -7.0; M1 antag: 27.8*; M1 PAM parental: 7.8; M1 ag parental: 1.3; CHO-K1 Ca antag: -6.9; CHRM1 PAM: -16.0

Results for Cc1nonc1OCCNCCNc1ccccc1[N+](=O)[O-] ?
M1 ag: -0.5; M1 antag: 13.0; M1 PAM parental: -12.1; M1 ag parental: 0.1; CHO-K1 Ca antag: 27.0*; CHRM1 PAM: -8.8

What do the screens show for `CC(=O)c1c(C)[nH]c(C(=O)CN(C)CC(=O)Nc2ccccc2Cl)c1C`?
M1 ag: 4.9; M1 antag: 4.9; M1 PAM parental: 8.9; M1 ag parental: 5.9; CHO-K1 Ca antag: -7.2; CHRM1 PAM: -11.1

What do the screens show for `NC1=NC2(CCN(Cc3ccccc3)CC2)n2c(nc3ccccc32)N1`?
M1 ag: -6.2; M1 antag: -3.0; M1 PAM parental: -8.1; M1 ag parental: -0.6; CHO-K1 Ca antag: 29.3*; CHRM1 PAM: -4.5

How did Cc1ccnc(NS(=O)(=O)c2ccc(NS(=O)(=O)c3ccc(Br)cc3)cc2)n1 do in these assays?
M1 ag: 0.5; M1 antag: -8.2; M1 PAM parental: 1.0; M1 ag parental: 0.1; CHO-K1 Ca antag: -14.7; CHRM1 PAM: 8.3

Results for CC[n+]1ccccc1/C=C1\Sc2ccc(C)cc2N1C ?
M1 ag: -9.5; M1 antag: -9.6; M1 PAM parental: 6.7; M1 ag parental: 0.0; CHO-K1 Ca antag: -14.7; CHRM1 PAM: 12.0

Results for O=C(COC(=O)CNC(=O)c1ccc(Br)o1)Nc1ccc2c(c1)OCCO2 ?
M1 ag: 4.4; M1 antag: -1.1; M1 PAM parental: 2.9; M1 ag parental: 0.6; CHO-K1 Ca antag: 5.3; CHRM1 PAM: 2.9

Results for Cc1ccc(NC(=O)N(CCCN2CCOCC2)Cc2cccs2)cc1C ?
M1 ag: -3.1; M1 antag: -31.4; M1 PAM parental: 19.6; M1 ag parental: 0.2; CHO-K1 Ca antag: -14.4; CHRM1 PAM: 32.4*

How did C[N+]1(CC(=O)OC2CCCCCCCCCCC2)CCCC1 do in these assays?
M1 ag: -15.3; M1 antag: 68.6*; M1 PAM parental: 13.4; M1 ag parental: 2.1; CHO-K1 Ca antag: 0.9; CHRM1 PAM: -38.5

What do the screens show for `CSc1nc(SCCN(C)C)c2c3c(sc2n1)COC(C)(C)C3`?
M1 ag: 50.8*; M1 antag: 11.3; M1 PAM parental: 10.1; M1 ag parental: 0.4; CHO-K1 Ca antag: -14.9; CHRM1 PAM: -25.1

How did O=c1[nH]c(SCc2ccccc2)nc2[nH]ncc12 do in these assays?
M1 ag: -2.5; M1 antag: -8.9; M1 PAM parental: 21.0; M1 ag parental: 2.1; CHO-K1 Ca antag: -5.8; CHRM1 PAM: 8.1

How did COC(=O)/C(C#N)=C(/Nc1ccc(F)c(Cl)c1)C(F)(F)F do in these assays?
M1 ag: -3.5; M1 antag: -7.5; M1 PAM parental: -10.4; M1 ag parental: 0.1; CHO-K1 Ca antag: -2.0; CHRM1 PAM: 5.7

How did Cc1onc(-c2ccccc2Cl)c1C(=O)Nc1ccccc1O do in these assays?
M1 ag: -4.4; M1 antag: -5.0; M1 PAM parental: 3.2; M1 ag parental: 1.3; CHO-K1 Ca antag: -8.8; CHRM1 PAM: 2.6
